Screening results (PubChem)
PrPC surface inh: cell surface PrPC inhibition, primary TR-FRET screen; TR-FRET read-out; P04156; inhibition, % at 13.8 µM; hit rate 0.43% among 370,000; in the data active = inhibition above about 24%; note: 0% = median of the test wells and 100% = reference compound wells
PrP UTR inh: inhibition of PrP 5' UTR reporter expression. cell-based PrP 5' UTR mRNA reporter, plate reader. inhibition, % (concentration not given with the values). hit rate 0.35% among 340,000. AID 488862; in the data active = inhibition above about 52%; note: 0 = median of the neutral control wells
BJeLR lethal: kills HRASV12-expressing BJeLR cells; BJeLR (HRASV12) viability, CellTiter-Glo ATP luminescence, 48 h; inhibition, % (test concentration not listed); hit rate 0.17% among 300,000; in the data active = inhibition above about 50%
3CLpro inhibitor: SARS-CoV 3CLpro protease inhibition | hit rate 0.14% among 290,000 | recombinant SARS-CoV 3CLpro, quenched FRET peptide cleavage | inhibition, % at 6 µM; in the data active = inhibition above about 12%
SSB-PriA inh: inhibitors of Klebsiella pneumoniae PriA binding to SSB C-terminal tail; AlphaScreen SSBct-PriA binding, biotinylated peptide; inhibition, % at 33 µM; hit rate 0.6% among 430,000; in the data active = inhibition mostly above about 37%, no sharp cut-off; inactive = mostly below about 20%;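 note: plate controls were negative control peptide for no effect and reference peptide for full effect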
* marks the source's active call; other numbers are inactive results; ! = a repeat was not active. In the library only some 1.2% were active in any assay of this set; here they are far more common.

What do the screens show for `CCN(CC)CCN(C(=O)c1cc2ccccc2cc1OC)c1nc2ccc(F)cc2s1`?
PrPC surface inh: 5; PrP UTR inh: -7; BJeLR lethal: -7; 3CLpro inhibitor: -4; SSB-PriA inh: 47*!

What do the screens show for `O=C(c1ccc(-c2ccsc2)cc1)N(CCc1cccs1)C1CC1`?
SSB-PriA inh: -3

How did COc1ccc(COC(=O)c2cc([N+](=O)[O-])ccc2N2CCOCC2)cc1F do in these assays?
PrPC surface inh: -1; PrP UTR inh: 2; BJeLR lethal: 55*; SSB-PriA inh: 10

Results for COc1cc(OC)cc(C(=O)Nc2ccc(Nc3ccccc3)cc2)c1 ?
PrPC surface inh: 1; PrP UTR inh: -36; BJeLR lethal: -25; 3CLpro inhibitor: 0; SSB-PriA inh: 45*

What do the screens show for `O=C(Nc1nc(-c2ccccn2)cs1)c1cc(S(=O)(=O)N2CCOCC2)ccc1F`?
PrPC surface inh: -2; PrP UTR inh: 4; SSB-PriA inh: 83*

What do the screens show for `CC(=NNC(=O)C(C)Oc1ccc([N+](=O)[O-])cc1)c1ccccn1` (stereo not given)?
SSB-PriA inh: 48*

How did Cc1cccc(Nc2nc(N)nc(CCl)n2)c1 do in these assays?
PrPC surface inh: 3; PrP UTR inh: -36; BJeLR lethal: 94*; 3CLpro inhibitor: -3; SSB-PriA inh: -11

Results for Cc1cc(-c2ccc(N3CCOCC3)cc2)nc2ccccc12 ?
PrPC surface inh: 4; PrP UTR inh: -62; BJeLR lethal: -4; 3CLpro inhibitor: -6; SSB-PriA inh: -19

Results for O=C(CN1C(=O)NC2(CCCC2)C1=O)Nc1nc(-c2ccccn2)cs1 ?
SSB-PriA inh: 98*

What do the screens show for `Oc1cccc2cc(Nc3ccccc3)cnc12`?
PrPC surface inh: -8

Results for COC(=O)c1ccc(C)c(-n2c(N)c(C(=O)Nc3ccccc3C)sc2=S)c1 ?
SSB-PriA inh: 39*

Results for COc1ccccc1CNC(=O)C1(c2ccc(F)cc2)CC1 ?
SSB-PriA inh: -24

How did O=C(N/C(=C/C=C/c1ccccc1)C(=O)N1CCCCC1)c1ccc([N+](=O)[O-])cc1 do in these assays?
PrPC surface inh: -1; PrP UTR inh: -14; BJeLR lethal: -1; 3CLpro inhibitor: -1; SSB-PriA inh: 39*

What do the screens show for `CCCc1nc(SCC(=O)Nc2nccs2)c2ccccc2n1`?
PrPC surface inh: 20; PrP UTR inh: -5; BJeLR lethal: -7; 3CLpro inhibitor: -8; SSB-PriA inh: -6

Results for COc1ccc(CN(C)CC(=O)Nc2ccccc2C(F)(F)F)c(OC)c1 ?
PrPC surface inh: 1; PrP UTR inh: -36; BJeLR lethal: -1; 3CLpro inhibitor: -1; SSB-PriA inh: -14

How did COc1ccc(OCc2nc(C#N)c(N3CCCC3)o2)cc1 do in these assays?
SSB-PriA inh: 80*

What do the screens show for `Cc1c(-c2nc(-c3ccccc3)no2)nnn1-c1ccc(Br)cc1F`?
SSB-PriA inh: 0

Results for CCOCC(=O)NC1CCC(Oc2ccccn2)CC1 (stereo not given) ?
SSB-PriA inh: -7

How did COc1ccc(/C=C/C(=O)NC(=S)Nc2ccccn2)cc1 do in these assays?
PrPC surface inh: 10; BJeLR lethal: 2; 3CLpro inhibitor: 6; SSB-PriA inh: 38*

What do the screens show for `O=C(Nc1cnn(C2CCOC2)c1)c1ccc(S(=O)(=O)N2CCCC2)cc1` (stereo not given)?
SSB-PriA inh: 1

Results for CC(C)(C)NC(=S)Nc1ccc(Nc2ccccc2)cc1 ?
PrPC surface inh: -1; PrP UTR inh: -17; BJeLR lethal: 2; 3CLpro inhibitor: 1; SSB-PriA inh: 52*

Results for CCOC(=O)c1cnn2ccc(NC(=O)c3cc(-c4ccccc4)nn3C)cc12 ?
SSB-PriA inh: -14

What do the screens show for `Cc1ccccc1-c1nc(CS(=O)CC(=O)NC(C)CCc2ccccc2)c(C)o1` (stereo not given)?
PrP UTR inh: -32; BJeLR lethal: 1; 3CLpro inhibitor: 3; SSB-PriA inh: 60*

Results for COc1ccc(C)cc1NC(=O)CSc1ccccn1 ?
SSB-PriA inh: 56*

Results for NC(N)=Nc1ccc(C=C2C=Cc3ccccc32)cc1 ?
PrPC surface inh: -10; PrP UTR inh: -28; SSB-PriA inh: 42*

What do the screens show for `O=S(=O)(Nc1ccc(-c2ccc3nnc(-c4ccccn4)n3n2)cc1)c1ccccc1F`?
SSB-PriA inh: 101*

How did Cc1cc(N(CCO)CCO)ccc1N=Nc1cc(F)ccc1F do in these assays?
PrPC surface inh: -15; PrP UTR inh: -80; BJeLR lethal: 8; 3CLpro inhibitor: 4; SSB-PriA inh: 75*

What do the screens show for `Cc1ccc(-n2[nH]c(=O)c3cccnc32)cc1`?
PrPC surface inh: -1; PrP UTR inh: -13; BJeLR lethal: -13; 3CLpro inhibitor: 6; SSB-PriA inh: -7
